Source: PubChem BioAssay (National Center for Advancing Translational Sciences (NCATS))
Many of the other results were omitted from the sample, so hits are more common in it than they were.
Pf Dd2 growth = inhibitors of Plasmodium falciparum Dd2 growth; P. falciparum Dd2 growth, SYBR Green, 72 h; Potency, µM (doses to about 28.9 µM), for inactives: at the highest dose activity, negative = inhibition, hits mostly inhibitors; 120,000 tested, 4.3% active; AID 1347417; active = well fitted inhibition curve with a large enough effect;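 also: plate controls were DMSO vehicle for no effect and reference drug for full effect; nearly all actives have a fitted effect of over 65% in size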
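Infected erythrocytes (Dd2, 0.3% parasitemia, 2.5% hematocrit final) are added to compound in RPMI-1640/Albumax II medium, grown 72 h at 37C in low oxygen, then lysed with saponin/Triton-X containing SYBR Green and read by fluorescence.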
The depositor's hits bear a star; i = inactive; ! = not confirmed by another sample; [ ] = another dose, or the depositor's remark. Potency is read from the fitted curve at half-maximal effect.

SMILES	Pf Dd2 growth
COc1cc(CNC2CCCCCCC2)ccc1OCC(O)CN1CCSCC1 (stereo not drawn)	8.9µM*
Cc1cc(C)cc(NC(=O)c2cnn(-c3ccc(C)c(C)c3)c2C2CCNCC2)c1	4µM*
CC(=O)N1C[C@@H]2CCCN3CCC[C@@H]([C@H]23)[C@H]1CCCC(=O)NCCc1nc2ccccc2n1C	i
CNCc1cn(C[C@H]2O[C@@H](CC(=O)NCc3ccc(F)cc3)[C@H](O)[C@@H]2O)nn1	-16%[44.1 µM]
C[C@]1(CO)[C@H]2Cc3sc(NC(=O)C4CCC4)nc3[C@@H](CC(=O)N3CCOCC3)[C@]2(C)CC[C@H]1O	i
CCC(Sc1nncn2c1cc1occc12)C(=O)Nc1ccc(C)c(Cl)c1 (stereo not drawn)	14µM*
Cc1ccc(Cn2c(C3CCN(C(=O)c4ccc(C)cc4)CC3)n[nH]c2=O)cc1	-24%
CN(Cc1ccccc1)Cc1cc(C(=O)N(C)Cc2ccsc2)no1	-13%
Cc1cn2nc(C(=O)NCCc3ccc(S(N)(=O)=O)cc3)cc2c(N2CCCC2)n1	22%
COc1ccccc1N1CCN(C(CNC(=O)C(=O)NCCN(C)C)c2cccnc2)CC1 (stereo not drawn)	-6%
O=C(NC1CCN(C(=O)N2CC3CC(C2)[C@H]2CCCC(=O)N2C3)CC1)c1cnccn1 (stereo partly drawn)	20%
CC(=O)N1CCCC(c2nn(-c3cccc(Cl)c3)c(=O)[nH]2)C1 (stereo not drawn)	i
Cc1cccc(NC(=O)N2CCC3(CC2)SCC(=O)N3Cc2ccccc2)c1C	i
CCN1CCC(N(Cc2cccc(OC)c2)C(=O)Nc2ccc(C)cc2Cl)CC1	-14%
CC(=O)NCCC(=O)N1Cc2ccccc2CC2(CCCN2CC2CCNCC2)C1 (stereo not drawn)	20%
COc1ccc(CN2CC(Oc3ccc(F)cc3C)C2)cc1	11µM*
CCc1ccc(C(=O)c2cn(CC(=O)Nc3cccc(OC)c3)c3ccc(OC)cc3c2=O)cc1	13µM*
Cc1cc(C)c(NC(=O)Cn2c(=O)n(Cc3ccccc3)c(=O)c3c(C)c(C(=O)N(C)C)sc32)c(C)c1	-27%
COc1ccc(CCNc2ncnc3c2CN(C2CCCNC2)C(=O)CN3C)cc1 (stereo not drawn)	11%
COc1cccc(CN2Cc3cc(NC(=O)c4cccs4)ccc3OCC2=O)c1	i
CCn1ccnc1CN(C)Cc1cn(C)nc1-c1ccc(Oc2ccccc2)cc1	-4%
O=C(O)CCn1ncc2cc(OCc3ccc(-c4cncnc4)cc3)ccc21	-15%[44.1 µM]
Cc1nc(C)c(C(=O)N2CCCC(n3c(C)cnc3C3CCC3)C2)s1 (stereo not drawn)	-2%
COc1ccc(-c2cc(C[C@H]3CNCC[C@H]3CC(=O)N(C)Cc3ccccc3)no2)cc1	10µM*
O=C(CSC12CC3CC(CC(C3)C1)C2)NCc1cc2n(n1)CCNC2	0%
SMILES	Pf Dd2 growth
COc1ccccc1CC(=O)N1CCCc2ncc(C(=O)Nc3cccc(C(F)(F)F)c3)cc21	4.5µM*
Cc1noc(-c2ccccc2Cl)c1C(=O)NCCCc1ccccc1	i
Cc1nc(N2CCN(C(=O)Cc3ccc(Cl)cc3)CC2)cc(C(F)(F)F)n1	4µM*
Cc1ccc(C#N)c(=O)n1CC(=O)Nc1ccccc1C(F)(F)F	9%
O=C(NCCCc1ccccc1)C1(CCO)CCN(c2ncccn2)C1 (stereo not drawn)	i
CN1CC(=O)N(C2CCCNC2)Cc2c(NCCc3ccccn3)ncnc21 (stereo not drawn)	4%
CC(=O)N1CCCCC1c1nc(-c2ccccc2)n[nH]1 (stereo not drawn)	-2%
Cc1nc2c(c(-c3ccc(Cl)cc3)n1)CCN(C(=O)C1CC1)CC2	7%
Cc1ccc2c(c1)-c1c(c(C(=O)N3CCN(c4cc(C)ccc4C)CC3)nn1C)CS2	13µM*
Cc1ccc(-c2nnc(Nc3ccc(Br)cc3)c3ccccc23)cc1S(=O)(=O)N1CCN(C)CC1	5.6µM*
CC(O)c1cc2n(n1)CCN(C(=O)Cn1nnc(-c3ccc(F)cc3)n1)C2 (stereo not drawn)	8%
O=C(c1ccc2c(c1)OCO2)N1CCn2c(nnc2-c2ccc(Cl)cc2)C1	5%
COC[C@H]1CCCN1Cc1nc(C2(O)CCN(Cc3ccc(F)cc3)CC2)cs1	7.9µM*
Cc1ccc(Cn2c(C3CCN(C(=O)c4cc(C)cc(C)c4)CC3)n[nH]c2=O)cc1	8.9µM*
CCN1C(=O)CCC2(C(=O)NCCc3c[nH]c4ccc(OC)cc34)CCCC=C12 (stereo not drawn)	i
O=C(Cn1cc(C(=O)c2ccco2)c2ccccc21)Nc1ccccc1C(F)(F)F	-27%
O=C1NCc2ccccc2CC12CCCN(Cc1ccc(F)cc1)C2 (stereo not drawn)	-25%
O=C(Cc1ccccc1)NCC1CN(C(=O)Cc2cccc(Oc3ccccc3)c2)CC12CN(c1ccccc1)C2 (stereo not drawn)	-14%
CCOc1ccc(CC(=O)NCCc2sc3nc(-c4ccc(OC)cc4)nn3c2C)cc1	-28%
Cc1cccc(NC(=O)C2CCN(c3nnc(-n4c(C)ccc4C)s3)CC2)c1C	i
O=C1CC2CCN(C(=O)c3ccc4c(c3)OCO4)CC2CCN1 (stereo not drawn)	2%
O=C(c1ccccc1)N1CCC2(CC1)C(=O)NCN2Cc1ccc(Cl)cc1	-3%
COCc1noc(CCNC(=O)C2CCN(C(=O)C3CC3)CC2)n1	6%
CN(C)c1ccc(C(CNS(=O)(=O)c2ccc(Cl)cc2)N2CCCC2)cc1 (stereo not drawn)	13µM*
N#Cc1ccc(CN2CCCC2=O)cc1	38%
SMILES	Pf Dd2 growth
CC(C)c1ccc(N2CC(C(=O)N(C)Cc3cc(C(C)C)on3)CC2=O)cc1 (stereo not drawn)	-22%
COC[C@H]1C[C@@H](NC(=O)Nc2cccc(F)c2)[C@H](O)[C@@H]1O	8%[44.1 µM]
CCN(CC)C(=O)c1sc2c(c1C)c(=O)n(Cc1ccccc1)c(=O)n2Cc1c(C)cc(C)cc1C	10µM*
CC(=O)N1CCN(c2ncnc3c2CN(c2ccccc2F)C(=O)CN3C)CC1	i
Cc1cc(C)n(C(C)C(=O)N2CCn3nc(Cc4ccccc4)cc3C2)n1 (stereo not drawn)	-28%
CCn1ccc(C(=O)N2CCC(Oc3ccccc3-c3nc(-c4ccccc4)no3)C2)n1 (stereo not drawn)	i
O=C(c1nccc2ccccc12)N1CCC2(CC1)NCCc1c2[nH]c2ccccc12	4µM*
CC(=O)Nc1ccc(CNC2(Cc3cc(CN4CCCCC4)on3)COC2)cc1	-8%[44.1 µM]
O=C(c1cccc(Cl)c1)N1CCC2(C1)C(=O)N(CCc1ccccc1)c1ccccc12 (stereo not drawn)	7.9µM*!
Cc1ccc(C2Cn3nnc(-c4nc(-c5ccccc5Cl)no4)c3CO2)c(C)c1 (stereo not drawn)	-5%
O=C1NC2(CCN(Cc3ccc(C(F)(F)F)cc3)CC2)Oc2ccccc21	i
CS(=O)(=O)N1CCC(OC2CCN(S(=O)(=O)c3ccccc3)CC2)CC1	45%
CCOC(=O)C1CCN(C(=O)Cn2ncc3c4ccccc4n(Cc4ccccc4F)c3c2=O)CC1	-15%
CCc1c(C)sc2c1CCN(Cc1ccccc1F)C2c1ccccc1 (stereo not drawn)	3.2µM*
COC(=O)CNC(=O)c1nc(-c2ccc(Cl)nc2)c2cnccn12	10%
